# Laboratory results reported in PubChem BioAssay (EPA / NIEHS).
# Records with an inconclusive call do not appear. Active and inactive are the calls of the source. Rule for the calls, unless noted: active = hit-call score of the fitted dose curve at least 0.9, where 1 is the maximum; inconclusive = response in the unintended direction; inactive = score below 0.9.
# Assays:
# [1] = STM_H9_OrnCyssISnorm_ratio: Stemina devTOX quickPredict H9 human embryonic stem cell (hESC)-based Assay for Ornithine (ORN):Cystine (CYSS) Ratio (AID 2283714)
# Method in brief: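 Undifferentiated H9 hESCs exposed 72 h, media and compound replaced every 24 h; final 24-h conditioned media deproteinized and analysed by UPLC-HRMS against C13 spike-ins. Value is the internal-standard-normalized ORN/CYSS ratio versus 0.1% DMSO.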
# [2] = CCTE_Harrill_HTTr_Viability_MCF7: CCTE's 6-hour Cell Viability Assessment for the High-Throughput Transcriptomics (HTTr) Platform, in MCF-7 cells cultured in DMEM + 10% fetal bovine serum, Harrill Lab (AID 2284010; active = hit-call score of the fitted dose curve at least 0.9, where 1 is the maximum; inactive = score below 0.9)
# Method in brief: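 Viability measured through PI dye exclusion by high-content imaging at 6 h post-dosing.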
# [3] = CCTE_Harrill_HTTr_Apoptosis_MCF7: CCTE's 6-hour Apoptosis Assessment for the High-Throughput Transcriptomics (HTTr) Platform, in MCF-7 cells cultured in DMEM + 10% fetal bovine serum, Harrill Lab (AID 2284011; active = hit-call score of the fitted dose curve at least 0.9, where 1 is the maximum; inactive = score below 0.9)
# Method in brief: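 Apoptosis in MCF-7 cells grown in DMEM with 10% fetal bovine serum was scored after a six hour exposure by high content imaging of caspase-3/7 activation (CellEvent Caspase 3/7 Green), with DMSO serving as negative control and baseline.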
# [4] = CCTE_Harrill_HTTr_CellCount_MCF7: CCTE's Cell Proliferation Assessment for the High-Throughput Transcriptomics (HTTr) Platform, Harrill Lab (AID 2284012);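 note: count of Hoechst-stained nuclei per well by high-content imaging in MCF-7 cells; cells exposed to compound for six hours; intended direction is loss of nuclei count meaning fewer cells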
# Method in brief: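 Nuclei counting (Hoechst, high content imaging) in MCF-7 after a 6 h treatment at eight concentrations. Activity fitted bidirectionally, DMSO as negative control.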
# [5] = target: PGR (gene 5241) (UniProt P06401); assay: TOX21_PR_BLA_Followup_Agonist_ratio: Tox21 HEK293 Progesterone Receptor (PR) Agonism Beta-lactamase Follow-Up Assay, Ratio (AID 2283933)
# Method in brief: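 Agonist-mode follow-up in HEK293T cells carrying a UAS-driven beta-lactamase reporter, grown in 2% charcoal-stripped serum. Compounds act for 16 hr; activity is the ch2/ch1 cleavage ratio, with same-well CellTiter-Glo viability run in parallel.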
# [6] = target: PGR (gene 5241) (UniProt P06401); assay: TOX21_PR_BLA_Followup_Antagonist_ratio: Tox21 HEK293 Progesterone Receptor (PR) Antagonism Beta-lactamase Follow-Up Assay, Ratio (AID 2283934);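 note: PR-UAS-bla HEK293T cells stimulated with 1 nM R5020 agonist for 16 hr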
# Method in brief: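 Antagonist mode used 1 nM R5020 (final) as agonist on a beta-lactamase reporter line in HEK293T cells. Activity was taken from the substrate cleavage ratio after 16 hr exposure.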
# [7] = target: PGR (gene 5241) (UniProt P06401); assay: TOX21_PR_LUC_Followup_Agonist: Tox21 HEK293 Progesterone Receptor (PR) Agonism Luciferase Follow-Up Assay (AID 2283937; active = hit-call score of the fitted dose curve at least 0.9, where 1 is the maximum; inactive = score below 0.9)
# Method in brief: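 Agonist mode: reporter cells carrying PR-A and luciferase are treated 16 h with test compounds at 37C. Luciferase induction is measured by luminescence and fitted upward against DMSO.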
# [8] = target: PGR (gene 5241) (UniProt P06401); assay: TOX21_PR_LUC_Followup_Antagonist: Tox21 HEK293 Progesterone Receptor (PR) Antagonism Luciferase Follow-Up Assay (AID 2283938);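 note: curve fitted upward as signal gain over DMSO baseline despite antagonist label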
# Method in brief: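 Luciferase reporter in HEK293-PR-A-luc cells: 16 h compound treatment at 37C, ONE-Glo luminescence detection, DMSO as negative control and baseline.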
# [9] = target: Thyroid hormone receptor alpha (Rattus norvegicus) + Thyroid hormone receptor beta (Rattus norvegicus) (UniProt P18113+P63059); assay: TOX21_TR_LUC_GH3_Antagonist_Followup: Tox21 GH3 Thyroid Hormone Receptor Antagonism Luciferase Follow-Up Assay (AID 2283942)
# Method in brief: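 Antagonist mode: GH3 cells seeded 1,500/well, compounds at 15 concentrations (92 uM to 5nM final) plus T3 at 1.0 nM final, 24 h at 37C. Luciferase read with ONE-Glo after 30 min at room temperature.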
# [10] = target: THRA (gene 7067) (UniProt P10827); assay: TOX21_TRA_COA_Antagonist_Followup_ratio: Tox21 Thyroid Hormone Receptor alpha Antagonism through Coactivator Recruitment Follow-Up Assay, Ratio (AID 2283953)
# Method in brief: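 This follow-up to the GH3 luciferase screen checks specificity in a cell-free format. It measures SRC-2 coactivator peptide binding to TRα LBD by TR-FRET and scores loss of ratio signal relative to DMSO.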
# [11] = target: THRB (gene 7068) (UniProt P10828); assay: TOX21_TRB_COA_Antagonist_Followup_ratio: Tox21 Thyroid Hormone Receptor beta Antagonism through Coactivator Recruitment Follow-Up Assay, Ratio (AID 2283967)
# Method in brief: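 Cell-free TR-FRET: GST-TRb LBD (5.0 nM) with fluorescein-SRC-2 peptide (200 nM) and Tb anti-GST antibody (2 nM), 0.10% BSA. 520:495 nm emission ratio normalized to DMSO (0%) and T3 (100%).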
# [12] = target: Retinoic acid receptor RXR-alpha (Homo sapiens) (UniProt P19793); assay: TOX21_TR_RXR_BLA_Antagonist_Followup_ratio: Tox21 Thyroid Hormone Receptor beta Retinoid X Receptor alpha (RXRa) Antagonism Beta-lactamase (BLA) Follow-Up Assay, Ratio (AID 2283972)
# Method in brief: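 Compounds were tested in triplicate at 11 concentrations on RXRa-bla HEK293T cells for 16 h. Substrate cleavage ratio, normalized to DMSO, gave the endpoint.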
# [13] = target: THRA (gene 7067) (UniProt P10827); assay: TOX21_TRA_COA_Agonist_Followup_ratio: Tox21 Thyroid Hormone Receptor alpha Agonism through Coactivator Recruitment Follow-Up Assay, Ratio (AID 2283948; active = hit-call score of the fitted dose curve at least 0.9, where 1 is the maximum; inactive = score below 0.9)
# Method in brief: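 Agonist-mode biochemical TR-FRET with TRα LBD and SRC-2 coactivator peptide; activity expressed as percent of T3 response over DMSO baseline.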
# [14] = target: THRB (gene 7068) (UniProt P10828); assay: TOX21_TRB_BLA_Agonist_Followup_ratio: Tox21 Thyroid Hormone Receptor beta Agonism Beta-lactamase (BLA) Follow-Up Assay, Ratio (AID 2283954)
# Method in brief: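 Human TRβ LBD–GAL4 DBD fusion in GeneBLAzer UAS-bla HEK293T cells; 11 concentrations in triplicate, 18 h at 37°C/5% CO2, T3 as agonist control. CCF4-AM substrate 2 h at room temperature; 460:530 nm ratio fitted for gain of signal versus DMSO.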
# [15] = target: THRB (gene 7068) (UniProt P10828); assay: TOX21_TRB_COA_Agonist_Followup_ratio: Tox21 Thyroid Hormone Receptor beta Agonism through Coactivator Recruitment Follow-Up Assay, Ratio (AID 2283963; active = hit-call score of the fitted dose curve at least 0.9, where 1 is the maximum; inactive = score below 0.9)
# Method in brief: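 GST-TRb LBD 5.0 nM + 0.10% BSA + cpd; add fluorescein-SRC-2 200 nM / Tb anti-GST Ab 2 nM; TR-FRET ex 340, em 520:495; norm DMSO 0%, T3 100%.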
# [16] = target: Retinoic acid receptor RXR-alpha (Homo sapiens) (UniProt P19793); assay: TOX21_TR_RXR_BLA_Agonist_Followup_ratio: Tox21 Thyroid Hormone Receptor beta Retinoid X Receptor alpha (RXRa) Agonism Beta-lactamase (BLA) Follow-Up Assay, Ratio (AID 2283968)
# Method in brief: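 This follow-up tests whether responses seen in the TR GH3 luciferase agonist screen are specific, using a GAL4-driven beta-lactamase reporter for RXRa in HEK293T cells. Compound exposure lasts 16 h; signal is the cleaved/uncleaved substrate ratio.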
# [17] = TOX21_TRB_BLA_Antagonist_Followup_viability: Viability Assessment in the Tox21 Thyroid Hormone Receptor beta Antagonism Beta-lactamase (BLA) Follow-Up Assay (AID 2283961)
# Method in brief: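 In the same wells as the reporter read, cell health was gauged by CellTiter-Glo ATP luminescence, with signal loss indicating reduced viability. Cells had been exposed to test compounds for 18 h.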
# [18] = TOX21_TR_RXR_BLA_Antagonist_Followup_viability: Viability Assessment in the Tox21 Thyroid Hormone Receptor beta Retinoid X Receptor alpha (RXRa) Antagonism Beta-lactamase (BLA) Follow-Up Assay (AID 2283979)
# Method in brief: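 RXRa-bla HEK293T cells (2,500/well, phenol red-free DMEM, 2% charcoal-stripped FBS) were attached 5 h, then exposed to compounds at 11 concentrations in triplicate for 16 h at 37C. Viability measured by CellTiter-Glo ATP luminescence, bidirectional fitting versus DMSO.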
# Chain of THRB (gene 7068) (P10828 whole entry, looked up, the tested form may be a part): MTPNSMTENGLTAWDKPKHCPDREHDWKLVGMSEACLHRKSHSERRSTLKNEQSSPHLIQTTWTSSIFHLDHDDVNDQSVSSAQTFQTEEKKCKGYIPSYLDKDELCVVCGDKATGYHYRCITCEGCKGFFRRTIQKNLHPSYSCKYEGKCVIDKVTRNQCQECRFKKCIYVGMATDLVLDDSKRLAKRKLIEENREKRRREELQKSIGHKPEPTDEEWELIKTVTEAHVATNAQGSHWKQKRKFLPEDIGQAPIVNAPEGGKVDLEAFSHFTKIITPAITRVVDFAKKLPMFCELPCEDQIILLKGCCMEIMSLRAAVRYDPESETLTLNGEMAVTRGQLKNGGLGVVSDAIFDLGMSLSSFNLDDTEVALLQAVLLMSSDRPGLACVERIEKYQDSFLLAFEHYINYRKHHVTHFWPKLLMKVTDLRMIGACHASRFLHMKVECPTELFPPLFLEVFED
# Chain of PGR (gene 5241) (P06401 whole entry, looked up): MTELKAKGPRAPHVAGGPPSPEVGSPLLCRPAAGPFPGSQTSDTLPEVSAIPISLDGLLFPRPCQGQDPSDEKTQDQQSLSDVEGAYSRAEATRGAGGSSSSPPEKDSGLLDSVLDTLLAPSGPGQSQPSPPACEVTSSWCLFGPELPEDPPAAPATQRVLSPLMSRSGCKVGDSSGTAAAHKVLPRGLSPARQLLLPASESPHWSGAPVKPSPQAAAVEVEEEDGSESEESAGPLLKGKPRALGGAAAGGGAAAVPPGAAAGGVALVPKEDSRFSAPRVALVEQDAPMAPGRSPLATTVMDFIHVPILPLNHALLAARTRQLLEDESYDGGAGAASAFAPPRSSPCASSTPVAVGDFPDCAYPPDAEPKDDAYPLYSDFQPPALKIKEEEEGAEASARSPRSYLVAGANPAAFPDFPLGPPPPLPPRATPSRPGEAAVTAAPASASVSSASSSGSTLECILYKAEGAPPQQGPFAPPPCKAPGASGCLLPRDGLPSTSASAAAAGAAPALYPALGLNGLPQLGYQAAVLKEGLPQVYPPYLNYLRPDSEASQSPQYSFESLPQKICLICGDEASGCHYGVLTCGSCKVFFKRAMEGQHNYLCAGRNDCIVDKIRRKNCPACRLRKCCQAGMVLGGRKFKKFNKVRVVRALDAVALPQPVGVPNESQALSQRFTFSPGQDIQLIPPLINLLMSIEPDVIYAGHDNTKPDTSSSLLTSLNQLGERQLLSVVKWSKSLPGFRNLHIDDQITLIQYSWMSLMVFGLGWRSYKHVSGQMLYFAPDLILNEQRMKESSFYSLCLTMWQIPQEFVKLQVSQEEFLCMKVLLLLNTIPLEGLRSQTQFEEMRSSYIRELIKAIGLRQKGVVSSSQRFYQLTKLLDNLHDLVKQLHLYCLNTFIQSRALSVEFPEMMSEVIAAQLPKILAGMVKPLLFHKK
# Chain of THRA (gene 7067) (P10827 whole entry, looked up, the tested form may be a part): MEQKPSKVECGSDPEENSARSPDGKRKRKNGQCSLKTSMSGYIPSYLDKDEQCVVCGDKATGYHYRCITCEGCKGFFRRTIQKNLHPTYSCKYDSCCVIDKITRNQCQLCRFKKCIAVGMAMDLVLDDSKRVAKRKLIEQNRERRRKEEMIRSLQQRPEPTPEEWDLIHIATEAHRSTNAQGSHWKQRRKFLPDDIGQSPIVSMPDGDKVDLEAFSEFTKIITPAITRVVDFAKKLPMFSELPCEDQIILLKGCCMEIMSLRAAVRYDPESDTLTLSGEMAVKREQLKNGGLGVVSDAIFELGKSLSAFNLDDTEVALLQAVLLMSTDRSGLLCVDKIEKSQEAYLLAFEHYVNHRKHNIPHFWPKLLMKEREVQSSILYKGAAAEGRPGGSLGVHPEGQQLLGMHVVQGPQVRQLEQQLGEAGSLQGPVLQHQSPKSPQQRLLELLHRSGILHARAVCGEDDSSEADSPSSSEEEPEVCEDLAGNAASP
# Chain of Retinoic acid receptor RXR-alpha (Homo sapiens) (P19793 whole entry, looked up, the tested form may be a part): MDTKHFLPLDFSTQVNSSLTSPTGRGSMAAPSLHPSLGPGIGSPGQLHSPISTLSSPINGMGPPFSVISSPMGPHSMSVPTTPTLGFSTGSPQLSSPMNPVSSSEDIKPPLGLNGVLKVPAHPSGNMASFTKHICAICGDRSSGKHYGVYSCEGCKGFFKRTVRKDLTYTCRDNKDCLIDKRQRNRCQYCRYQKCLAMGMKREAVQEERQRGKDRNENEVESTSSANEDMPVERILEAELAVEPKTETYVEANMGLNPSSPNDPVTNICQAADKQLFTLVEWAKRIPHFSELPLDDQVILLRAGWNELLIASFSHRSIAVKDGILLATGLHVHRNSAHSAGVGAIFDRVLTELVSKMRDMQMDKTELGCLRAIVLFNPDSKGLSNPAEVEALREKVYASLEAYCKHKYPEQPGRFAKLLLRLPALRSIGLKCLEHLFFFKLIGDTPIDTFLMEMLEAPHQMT
compound,measurement,setting,value
O=C(c1ccccc1)C1(O)CCCCC1,outcome,[1],inactive
same,outcome,[2],inactive
same,outcome,[3],inactive
same,outcome,[4],inactive
CCOC(=O)C1=C(C)NC(C)=C(C(=O)OC)C1c1cccc(Cl)c1Cl (configuration not stated),outcome,[5],inactive
same,AC50,[6],14.7 µM (active)
same,outcome,[7],inactive
same,AC50,[8],13.4 µM (active)
O=C1OC(OC(=O)c2cccnc2Nc2cccc(C(F)(F)F)c2)c2ccccc21 (configuration not stated),outcome,[9],inactive
same,outcome,[10],inactive
same,outcome,[11],inactive
same,outcome,[12],inactive
O=C(O)CCNC(=O)c1ccccc1,AC50,[13],15.2 µM (active)
same,AC50,[14],12.6 µM (active)
same,AC50,[15],16.1 µM (active)
same,outcome,[16],inactive
CCOC(=O)C1=C[C@]2(CC)CCCN3CCc4c(n1c1ccccc41)[C@@H]32,outcome,[17],inactive
same,outcome,[18],inactive
C#C[C@]1(O)CC[C@H]2[C@@H]3CCC4=CC(=O)CC[C@@H]4[C@H]3C(=C)C[C@@]21CC,outcome,[17],inactive
NC(=O)N1c2ccccc2CC(=O)c2ccccc21,outcome,[2],inactive
same,outcome,[3],inactive
same,outcome,[4],inactive
